# Data reported in PubChem BioAssay (Tox21).
# Records with an inconclusive call do not appear. A call without a number means that no potency is given here. Values without a mark were called inactive. Activity calls are given as the source filed them. Calls follow the shape of the dose curve; as a rule, active = well fitted cell-killing curve with a large enough effect in the repeat runs; inconclusive = weak or mixed curves, or effect the other way; inactive = flat fitted curve, though single readings scatter.
# Assay: qHTS assay to identify small molecule agonists of the androgen receptor (AR) signaling pathway in the presence of an antagonist - cell viability counter screen (AID 1259379); also: nearly all actives have a fitted effect of over 25% in size
# Conditions: MDA-kb2 viability, CellTiter-Fluor, 16 h; series mostly up to 92.4 µM
# Text: National Center for Advancing Translational Sciences [NCATS]
# NIH Chemical Genomics Center [NCGC]
# U.S. Environmental Protection Agency [EPA]
# National Institutes of Environmental Health Sciences [NIEHS]
# National Toxicology Program [NTP]
# U.S. Food and Drug Administration [FDA]
# Androgen receptor (AR) is an important member of nuclear receptor family. Its signaling plays a critical role in AR-dependent prostate cancer and other androgen related diseases. Considerable attention has been given in the past decades to develop methods to study and screen for the environmental chemicals that have the potential to interfere with metabolic homeostasis, reproduction, developmental and behavioral functions. Therefore AR binding assay for screening against androgen agonists and antagonists can be used to identify potential endocrine disruptors.
# MDA-kb2 cells (from ATCC, deposited by Wilson et al.) are human breast carcinoma cells that were stably transfected with a luciferase reporter gene under control of the MMTV promoter that contains response elements for both androgen receptor (AR) and glucocorticoid receptor (GR). This particular screening for measuring luciferase reporter gene activity using MDA-kb2 cells against Tox21 10K library compounds is a confirmation study on agonist mode screening in the presence of AR-antagonist compound (Nilutamide) at 3.0uM final concentration. The cytotoxicity of the compounds was tested in parallel by measuring the cell viability using CellTiter-Fluor assay system (Promega, Madison, WI) in the same wells.
# Tox21 Assay Protocol Summary:
# MDA-kb2 cells (cells cultured without CO2) were dispensed at 3,000 cells/well in 4uL of culture medium into white wall/solid-bottom 1536-well plates (Corning Life Sciences, Corning, NY) using a Multidrop Combi (Thermo Fisher Scientific Inc., Waltham, MA) dispenser. The assay plates were incubated at 37C and 0% CO2 for 5hr. One uL of 3.0uM (final concentration) Nilutamide or assay buffer was added using two separate tips of Flying Reagent Dispenser (FRD, Aurora Discovery, San Diego, CA). Then 23nL of compounds dissolved in DMSO at 15 concentrations and positive controls were transferred to the assay plates using a Pintool station (Wako, San Diego, CA). The assay plates were incubated at 37C and 0% CO2 for 16 hr. After 15hr incubation at 37C, 1uL/well CellTiter-Fluor reagent (Promega Corporation) was added to each well of the assay plates using FRD. After 1hr incubation at 37C and 0% CO2, the fluorescence signal was measured using a ViewLux plate reader (PerkinElmer, Shelton, CT).
SMILES,Potency,"activity change, negative = cytotoxicity"
O=C(COCCOCCOCC(=O)Nc1c(I)cc(I)c(C(=O)O)c1I)Nc1c(I)cc(I)c(C(=O)O)c1I,inactive,–
C=CCOc1c(Br)cc(C(C)(C)c2cc(Br)c(OCC=C)c(Br)c2)cc1Br,inactive,–
C[N+](C)(C)CC(O)CCl (stereo not given),inactive,–
CCCCC/C=C/CC(=O)OC,inactive,–
CO[Si](CCCS)(OC)OC,inactive,–
CCN(Cc1cccc(S(=O)(=O)O)c1)c1ccccc1,inactive,–
SCCSCCS,inactive,–
CC(Cl)COP(=O)(OCC(C)Cl)OCC(C)Cl (stereo not given),inactive,–
CC(C)=CC(C)(C)C,inactive,–
C=C(C)C(=O)OCCCCCCOC(=O)C(=C)C,inactive,–
CCCCCCCCCCCCC,inactive,–
CC(C)COC(=O)/C=C/c1ccccc1,inactive,–
C/C=C(\C)C(=O)OCC/C=C\CC,inactive,–
CC(C)(C)NCCO,inactive,–
CC(C)C(=O)c1ccccc1,inactive,–
CNC(=O)NC,inactive,–
Nc1nc(=O)n([C@@H]2O[C@H](CO)[C@@H](O)[C@@H]2F)cc1I,inactive,–
CC(C)CCC(=O)CCC(C)C,inactive,–
Cc1ccccc1N1CCN(CCc2nnc3n2CCCC3)CC1,inactive,–
CN(C)CCOCCN(C)CCO,inactive,–

SMILES,Potency,"activity change, negative = cytotoxicity"
CCC1COC(=O)O1 (stereo not given),inactive,–
CCC(C)(CCC(C)C)C(=O)[O-].CCC(C)(CCC(C)C)C(=O)[O-].[Zn+2] (stereo not given),inactive,–
CCCCC[Si](OCC)(OCC)OCC,inactive,–
Cc1oc(=O)oc1CN1CCN(c2cc3c(cc2F)c(=O)c(C(=O)O)c2n3C(C)S2)CC1 (stereo not given),inactive,–
CCCCCCCCCCCCCCCC(=O)NCCO,inactive,–
CCCCC(=O)N(C)C,inactive,–
CC(C)COC(=O)COc1ccc(Cl)cc1Cl,inactive,–
CCCCCCCCCCC,inactive,–
COC(=O)CCC(=O)O,inactive,–
CCOC(=O)CCCCCCCCC(=O)OCC,inactive,–
Nc1ccc(C(=O)OCC(O)CO)cc1 (stereo not given),inactive,–
NS(=O)(=O)c1ccccc1OC(F)(F)F,inactive,–
Cc1ccc(S(=O)(=O)NC(=O)NC2CCCCCCC2)cc1,inactive,–
CC(=O)Nc1ccc(C)cc1,inactive,–
CCCCC(CC)C(=O)OC(C)C (stereo not given),inactive,–
NC(=O)NC(=O)Cc1ccccc1,inactive,–
CCCCCCCC[Si](OCC)(OCC)OCC,inactive,–
C[C@@H]1C[C@H]2[C@@H]3C[C@H](F)C4=CC(=O)C=C[C@]4(C)[C@@]3(F)[C@@H](O)C[C@]2(C)[C@@]1(O)C(=O)CO,inactive,–
O=c1[nH]c(=O)c2[nH]c(=O)[nH]c2[nH]1,–,-1.23% [at 8.39 µM]
C=CCOc1c(Br)cc(Br)cc1Br,inactive,–
